Shown are actives, neighbours in structure and some others; about 10% of the full set was active somewhere.
L3MBTL1 block: blocks human L3MBTL1 | Q9Y468 | Potency, µM (highest dose often 57.1 µM), usual class: inhibitors | AlphaScreen L3MBTL1–H3K9me1 peptide binding | actives 0.66% (n = 230,000); also: nearly all actives have a fitted effect of over 60% in size
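AlphaScreen assay: L3MBTL1 (50 nM final) was preincubated 30 min at room temperature with biotinylated H3(1-15)K9me1 peptide (75 nM final), then 30 min with library compounds; streptavidin donor and nickel chelate acceptor beads (10 ug/mL final) added, 30 min dark.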
G9a inh: inhibitors of human histone lysine methyltransferase G9a; G9a H3K9 monomethylation, AlphaScreen, 2 h; Potency, µM (titrated, usually from 102 µM), hits mostly inhibitors; actives 8.8% (n = 350,000); AID 504332; also: nearly all actives have a fitted effect of over 75% in size
Target sequence (Q96KQ7 913-1193 limits assumed): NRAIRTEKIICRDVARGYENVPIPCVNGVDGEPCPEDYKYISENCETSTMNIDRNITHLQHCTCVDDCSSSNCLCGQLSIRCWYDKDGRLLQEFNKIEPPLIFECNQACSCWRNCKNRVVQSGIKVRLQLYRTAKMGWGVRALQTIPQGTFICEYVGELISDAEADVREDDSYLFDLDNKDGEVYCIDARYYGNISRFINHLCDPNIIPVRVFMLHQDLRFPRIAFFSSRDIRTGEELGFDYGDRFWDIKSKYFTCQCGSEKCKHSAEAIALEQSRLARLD
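AlphaScreen read-out: biotin-H3K9 peptide (500 nM) methylation by 20 nM enzyme with 20 uM SAM, 2 h at room temperature after 15 min compound preincubation; anti-monomethyl H3K9 antibody plus donor/acceptor beads, 10 min dark.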
BAZ2B inh: BAZ2B (human) inhibition; Q9UIF8; AlphaScreen BAZ2B-H3K14Ac peptide displacement; Potency, µM (top dose mostly 114 µM), most hits filed as inhibitors; actives 4.4% (n = 360,000); also: nearly all actives have a fitted effect of over 60% in size
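AlphaScreen displacement: compounds (up to 110uM) incubated 30 min at room temperature with a preformed 50 nM BAZ2B/50 nM biotinylated H3K14Ac peptide complex in PBS pH 7.4 with Tween-20. Donor and acceptor beads at 10 ug/mL final added, 20 min light-protected before reading.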
GLS inh: inhibitors of human glutaminase (GLS); O94925; GLS enzymatic activity, qHTS titration; Potency, µM (doses to about 45.5 µM), most hits filed as inhibitors; actives 0.21% (n = 410,000); AID 624170
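Enzyme dispensed in phosphate buffer (45 mM, pH 8.2, 0.02% Tween-20), compounds pinned in, then 1 mM L-glutamine solution and the glutamate oxidase–HRP–Amplex Red mix added; fluorescence read immediately and again after 30 min at room temperature.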
HP1b chromo inh: inhibitors of HP1-beta chromodomain binding to methylated histone tails; P83916; Potency, µM (highest dose often 114 µM), hits mostly inhibitors; AlphaScreen HP1-beta / biotin-H3K9me3 peptide binding; actives 0.56% (n = 390,000); AID 540317; also: nearly all actives have a fitted effect of over 70% in size
Target sequence (P83916 whole entry, looked up): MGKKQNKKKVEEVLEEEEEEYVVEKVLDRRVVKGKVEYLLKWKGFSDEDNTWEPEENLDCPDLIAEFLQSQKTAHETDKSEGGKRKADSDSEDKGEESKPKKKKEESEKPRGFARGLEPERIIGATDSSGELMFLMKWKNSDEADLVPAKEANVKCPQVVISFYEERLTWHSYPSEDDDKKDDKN
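AlphaScreen: HP1-beta (50 nM) preformed 30 min with biotin-H3(1-18)K9me3 peptide (50 nM) in PBS pH 7.4, 0.01% Tween-20. Compound added for 30 min at RT, then streptavidin donor/nickel chelate acceptor beads (10 ug/mL) for 30 min.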
JMJD2A Tudor: JMJD2A Tudor domain (human) inhibition. AlphaScreen JMJD2A-Tudor / H3K4me3 peptide binding. Potency, µM (series often up to 114 µM), usual class: inhibitors. actives 4.4% (n = 390,000). AID 504339; also: nearly all actives have a fitted effect of over 50% in size
Large screens that a line does not name were inactive; ! = not confirmed by another sample. Calls follow the shape of the dose curve; as a rule, active = well fitted curve in the direction sought with a large enough effect; inconclusive = small, poorly fitted or top-dose-only effect, or another doubt; inactive = no such curve, though single readings can be large; an effect the other way counts as inactive or inconclusive.

CCc1ccc(C(=O)NNc2ccc(S(N)(=O)=O)cc2)cc1	G9a inh 22µM, GLS inh inconclusive (no result: L3MBTL1 block)
O=C(NC(=S)Nc1ccc(Cl)cc1)c1ccccc1	BAZ2B inh inconclusive
COc1ccc(-c2[nH]c(-c3ccc(C(=O)O)cc3)nc2-c2ccccc2)cc1	G9a inh 79.4µM, BAZ2B inh 79.4µM, JMJD2A Tudor inconclusive
COC(=O)CC1Oc2ccc(C)cc2-n2cc(-c3ccc(F)cc3)nc21 (stereo not given)	none (no result: L3MBTL1 block)
Cc1cc(=O)c2c(C)ccc(C)c2[nH]1	none (no result: L3MBTL1 block)
Cc1ccc(-c2nc3ccccc3[nH]2)s1	G9a inh 7.9µM
CCCCN(C)CCn1c(=S)[nH]c2ncccc2c1=O	G9a inh 50µM, JMJD2A Tudor inconclusive (no result: L3MBTL1 block)
CC(=O)Nc1ccc(-c2csc(NNC(=O)c3ccccc3)n2)cc1	none
COC(=O)C1=COC(C)C2CN3CCc4c([nH]c5ccccc45)C3CC12 (stereo not given)	G9a inh 45µM, BAZ2B inh inconclusive, JMJD2A Tudor inconclusive
CC(=O)C1=C(C)NC(SCc2cccc3ccccc23)=C(C#N)C1c1ccco1 (stereo not given)	G9a inh 32µM, JMJD2A Tudor 10µM
CC(=O)N1CCCc2cc(S(=O)(=O)N(C)CC(=O)Nc3cccc(C)c3C)ccc21	none (no result: L3MBTL1 block)
CN(Cc1cn(-c2ccccc2)nc1-c1cc2ccccc2o1)C(=O)CCC(=O)O	JMJD2A Tudor 32µM
CC(=O)C1=C(O)C(=O)N(CCc2c[nH]c3ccccc23)C1c1ccc(C)cc1 (stereo not given)	G9a inh 45µM
Cc1nc(-c2ccc(S(=O)(=O)Nc3cc(Cl)ccc3C)cc2)co1	none (no result: L3MBTL1 block)
COc1ccccc1NC(=O)c1sc2nc(-c3ccco3)ccc2c1N	G9a inh 2.51µM (no result: L3MBTL1 block)
Cc1cc(C)c(Cn2c(=O)n(CCCCCC(=O)NCc3ccc4c(c3)OCO4)c(=O)c3sccc32)c(C)c1	none (no result: L3MBTL1 block)
Cc1ccccc1CNC(=O)c1ccc(CS(=O)Cc2ccc(Cl)cc2)o1 (stereo not given)	none (no result: L3MBTL1 block)
OCc1cc(C(O)CNCCCCCCOCCCCc2ccccc2)ccc1O (stereo not given)	G9a inh 35µM!
O=C1S/C(=C\c2cccs2)C(=O)N1c1ccc(O)cc1	none (no result: L3MBTL1 block)
Cc1ccccc1C(=O)Nc1nnc(-c2ccco2)o1	BAZ2B inh 50µM, JMJD2A Tudor 50µM
CCc1ccc(C(=O)NNc2ccc(C)c(Cl)c2)cc1	G9a inh 7.9µM
O=S1(=O)N=C2CCCCCN2C(c2ccc(F)cc2)N1 (stereo not given)	none
CC(=O)[C@@H]1[C@@H]2C(=O)N(c3ccccc3F)C(=O)[C@@H]2[C@H]2c3ccccc3C=NN12	G9a inh 50µM
COc1cc(/C=N/NC(N)=O)ccc1OC(=O)c1ccc(C)cc1	none (no result: GLS inh, HP1b chromo inh, JMJD2A Tudor)
CCN(CCCn1c(=S)[nH]c2ncccc2c1=O)c1ccccc1	none
COc1ccccc1-c1nnc(Nc2nc3c(OC)cccc3s2)o1	none
CCC(C)n1c(S(=O)(=O)O)nc2ccccc21 (stereo not given)	G9a inh 79µM, BAZ2B inh inconclusive (no result: L3MBTL1 block)
COc1ccccc1N(CC(O)CN1CCOCC1)S(=O)(=O)c1ccccc1 (stereo not given)	G9a inh 50µM (no result: L3MBTL1 block)
CSc1cccc(-c2nnc(NC(=O)c3cccc(N4C(=O)CCC4=O)c3)o2)c1	BAZ2B inh inconclusive, JMJD2A Tudor inconclusive
COc1ccc(-c2cn3c(C)c(C(=O)N4CCCc5ccccc54)sc3n2)cc1	JMJD2A Tudor inconclusive (no result: L3MBTL1 block, G9a inh, BAZ2B inh)
COc1cc2c(cc1OC)C(=Cc1ccc(N(C)C)cc1)C=C2	HP1b chromo inh 10µM, JMJD2A Tudor 10µM (no result: L3MBTL1 block, G9a inh, BAZ2B inh)
O=C(C1CCN(S(=O)(=O)Cc2ccccc2)CC1)N1CCN(c2ccccc2F)CC1	G9a inh inconclusive (no result: L3MBTL1 block)

Screens: PubChem BioAssay, National Center for Advancing Translational Sciences (NCATS)
